What all share (assay): NCI-60 one-dose screen, 48 h (100 = growth as untreated, 0 = no growth, -100 = all killed)
One test deals with DU-145 prostate. Conditions: 10 µM unless noted.
For another test, the system named is K-562 leukemia. The following applies: 10 µM unless noted.
The test system of the next test is MALME-3M melanoma. Conditions: 10 µM unless noted.
The subject of a further test is MDA-MB-231 breast. The following applies: 10 µM unless noted.
Another test relates to RXF 393 renal. The following applies: 10 µM unless noted.
The subject of a further test is SF-268 CNS. The following applies: 10 µM unless noted.
The test system of the next test is SF-295 CNS. The following applies: 10 µM unless noted.
The subject of another test is SF-539 CNS. The following applies: 10 µM unless noted.
The next test relates to UACC-257 melanoma. Conditions: 10 µM unless noted.
The subject of another test is M14 melanoma. Conditions: 10 µM unless noted.
The next test deals with HCT-15 colon. Conditions: 10 µM unless noted.
In another test the test system is HT29 colon. Conditions: 10 µM unless noted.
Another test has as its system SNB-19 CNS. The following applies: 10 µM unless noted.
A further test relates to U251 CNS. Conditions: 10 µM unless noted.
The next test has as its system PC-3 prostate. The following applies: 10 µM unless noted.
The next test has as its system SK-MEL-5 melanoma. Conditions: 10 µM unless noted.
Another test concerns UACC-62 melanoma. Conditions: 10 µM unless noted.
Another test relates to LOX IMVI melanoma. The following applies: 10 µM.
The test system of the next test is SK-MEL-28 melanoma. The following applies: 10 µM unless noted.

The panel holds about 83,000 compounds, 20% with a hit somewhere; the sample as a whole holds those more often.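 For each line, cells grew in 96-well plates with the test compound present at a single concentration for 48 hours.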 Values without a mark were called inactive. The source made the active and inactive calls. The calls were made as follows: active = growth percent below 10; inactive = the rest.

`NS(=O)(=O)c1ccc(CCNC(=O)CSc2ccc(-c3ccc(Br)cc3)nn2)cc1`: the growth with DU-145 prostate was 71.1%; with K-562 leukemia, 36%; with MALME-3M melanoma, 75.9%; in the test with MDA-MB-231 breast it was 85.2%; with RXF 393 renal it was 87.7%; in the test on SF-268 CNS, 72.5%. The growth in the test on SF-295 CNS is 59.9%; with SF-539 CNS, 79.2%; in the test with UACC-257 melanoma, 38.5%; in the test on M14 melanoma, 77%; in the test on HCT-15 colon, 97.4%; in the test on HT29 colon it was 82.6%. Further, the growth in the test on SNB-19 CNS is 61.5%; in the test with U251 CNS, 76%; in the test on PC-3 prostate it was 74%; in the test with SK-MEL-5 melanoma, 28.4%; in the test with UACC-62 melanoma it was 66.8%; in the test on LOX IMVI melanoma, 59.8%. The growth in the test on SK-MEL-28 melanoma was 78.1%.
As for `CC12CC[C@@H]3[C@]4(C)COC(c5c(F)cccc5F)O[C@@H]4CC[C@@]3(C)[C@@H]1CC(C1=CCOC1=O)O2` (stereo partly drawn), the growth with DU-145 prostate is 76.6%; with K-562 leukemia, 66.6%; with MALME-3M melanoma it was 60.4%; in the test on MDA-MB-231 breast, 36.5%; with RXF 393 renal, 83.8%; in the test with SF-268 CNS, 70.3%. Further, the growth is 69.1% in the test on SF-295 CNS; 33.8% in the test with SF-539 CNS; 64.6% in the test with UACC-257 melanoma; 66.5% in the test on M14 melanoma; 80.4% in the test with HCT-15 colon; 76.5% with HT29 colon. For the same compound, the growth in the test on SNB-19 CNS is 63.2%; in the test on U251 CNS, 80%; with PC-3 prostate it was 56.4%; in the test with SK-MEL-5 melanoma, 47.4%; in the test on UACC-62 melanoma, 50.4%; with LOX IMVI melanoma, 73.1%. Moreover, the growth in the test with SK-MEL-28 melanoma is 88.8%.
Regarding `Cn1cc(-c2cc(N)n3nc(-c4c[nH]c5ccccc45)cc3n2)c2cccnc21`, the growth was 38.2% in the test on DU-145 prostate; 6.08% (active) in the test with K-562 leukemia; -27.3% (active) with MALME-3M melanoma; -9.34% (active) in the test on MDA-MB-231 breast; 29.6% in the test with RXF 393 renal; 81.6% in the test with SF-268 CNS. Also, the growth was -4.84% (active) in the test with SF-295 CNS; -81.5% (active) in the test on SF-539 CNS; 92.3% in the test on UACC-257 melanoma; -48.1% (active) in the test on M14 melanoma; -10.2% (active) in the test on HCT-15 colon; -38.1% (active) in the test on HT29 colon. The growth is 59.9% in the test on SNB-19 CNS; 20% in the test with U251 CNS; 5.88% (active) in the test on PC-3 prostate; 23.1% with SK-MEL-5 melanoma; -84% (active) with UACC-62 melanoma; -85.8% (active) with LOX IMVI melanoma. Further, the growth in the test on SK-MEL-28 melanoma is -81.6% (active).
Regarding `COc1ccc(-c2nc3cc(C)ccc3n2CC(=O)N=Nc2c(O)[nH]c3ccccc23)cc1`, the growth is 9.13% (active) with DU-145 prostate; 4.42% (active) in the test with K-562 leukemia; -60% (active) with MALME-3M melanoma; -54.2% (active) with MDA-MB-231 breast; -29.7% (active) in the test on RXF 393 renal; -5.5% (active) with SF-268 CNS. For the same compound, the growth in the test on SF-295 CNS is 15.4%; in the test on SF-539 CNS, -90.2% (active); in the test with UACC-257 melanoma it was -7.27% (active); in the test on M14 melanoma, -71.5% (active); in the test on HCT-15 colon it was -64.7% (active); in the test on HT29 colon, -28.2% (active). In addition, the growth is 19.1% with SNB-19 CNS; 5.59% (active) in the test on U251 CNS; 8.89% (active) in the test on PC-3 prostate; -93% (active) with SK-MEL-5 melanoma; -37.2% (active) in the test with UACC-62 melanoma; -63.5% (active) with LOX IMVI melanoma. For the same compound, in the test with SK-MEL-28 melanoma, the growth was -57.5% (active).
As to `Cn1cc(NC(=O)c2cc(NC(=O)c3ccc(/C=C/c4ccccc4)cc3)cn2C)cc1C(=O)NCCCN1CCOCC1`, the growth with DU-145 prostate was 44.4%; with K-562 leukemia, -41.3% (active); in the test on MALME-3M melanoma it was -83.3% (active); in the test on MDA-MB-231 breast, -19.9% (active); in the test with RXF 393 renal, -3.75% (active); in the test on SF-268 CNS it was 58.6%. The growth is -80.5% (active) with SF-295 CNS; -98.2% (active) with SF-539 CNS; 77.9% in the test with UACC-257 melanoma; -84% (active) with M14 melanoma; 7.6% (active) in the test on HCT-15 colon; -88.5% (active) in the test on HT29 colon. Also, the growth with SNB-19 CNS was 70.4%; with U251 CNS, -69.2% (active); with PC-3 prostate, 38.1%; with SK-MEL-5 melanoma it was -70% (active); with UACC-62 melanoma, -89% (active); in the test on LOX IMVI melanoma it was -97.5% (active). Besides, in the test with SK-MEL-28 melanoma, the growth is 32.5%.
Turning to `O=C(c1ccc(OCCN2CCOCC2)cc1)C1[C@H](c2ccc(Cl)cc2)[C@@H](c2ccccc2)NC12C(=O)Nc1ccc(Br)cc12` (stereo partly drawn), the growth was 41.6% in the test with DU-145 prostate; 1.09% (active) in the test on K-562 leukemia; 56.3% with MALME-3M melanoma; 18.2% in the test with MDA-MB-231 breast; -1.59% (active) with RXF 393 renal; 39.6% in the test on SF-268 CNS. In addition, the growth in the test on SF-295 CNS was 21.8%; in the test on SF-539 CNS it was 35%; with UACC-257 melanoma, 39.7%; in the test with M14 melanoma, 23.8%; with HCT-15 colon, 8.44% (active); in the test with HT29 colon, -76.6% (active). Besides, the growth in the test on SNB-19 CNS was 37.4%; in the test with U251 CNS it was 22.6%; with PC-3 prostate it was 3.86% (active); in the test with SK-MEL-5 melanoma, 47.3%; in the test with UACC-62 melanoma, 38.5%; in the test with LOX IMVI melanoma, -75.2% (active). In addition, the growth in the test on SK-MEL-28 melanoma is 44.1%.
For `N/C(=N\N=C\c1ccc([N+](=O)[O-])cc1)c1c(N)nc(=S)[nH]c1-c1ccc(Cl)cc1Cl`, the growth is 115% in the test on DU-145 prostate; 95% in the test with K-562 leukemia; 73% in the test on MALME-3M melanoma; 77.5% with MDA-MB-231 breast; 73.1% in the test with RXF 393 renal; 94.9% with SF-268 CNS. Besides, the growth with SF-295 CNS was 52.4%; in the test with SF-539 CNS, 74.7%; with UACC-257 melanoma, 104%; in the test on M14 melanoma it was 102%; in the test with HCT-15 colon it was 103%; in the test on HT29 colon, 116%. The growth in the test on SNB-19 CNS is 74.9%; in the test on U251 CNS it was 67%; in the test on PC-3 prostate, 96.8%; with SK-MEL-5 melanoma, 104%; in the test on UACC-62 melanoma, 84.7%; in the test with LOX IMVI melanoma, 96.5%. In the test on SK-MEL-28 melanoma, the growth is 113%.

Source of the values: PubChem BioAssay (NCI).
